Our source for the inhibition values is PubChem BioAssay.

Experiment [1] deals with Nuclear receptor coactivator 3 (Homo sapiens) (UniProt Q9Y6Q9). Briefly: SRC3 coactivator transcriptional activity inhibitors, confirmation, cell-based, luminescence, quadruplicate (AID 588792).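 Also: 0% = DMSO treated cells and 100% = gossypol at 36 µM.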 Conditions: HEK293 GAL4-SRC3 luciferase reporter, at 3.6 µM, hits give high values.
Experiment [2] deals with transactivating tegument protein VP16 (Human herpesvirus 1), Gal4-VP16 luciferase reporter. As to the kind of experiment: VP16 transactivation inhibitors, counter-screen for SRC3 inhibitor project, cell-based, luminescence, high throughput (AID 588794; in the data active = inhibition above about 30%). The following applies: mammalian cells, VP16-driven luciferase reporter luminescence; at 3.6 µM; hits give high values.
Experiment [3] concerns the target Nuclear receptor coactivator 1 (Homo sapiens) (UniProt Q15788). As to the kind of experiment: SRC1 coactivator transcriptional activity inhibitors, confirmation, cell-based, luminescence, quadruplicate (AID 588820;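 active = mean inhibition above 46.68%, the untreated control wells mean plus 3 SD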;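 also: 0% = DMSO wells and 100% = gossypol 36 µM treated wells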). Conditions: HEK293 GAL4-SRC1 luciferase reporter, at 3.6 µM, hits give high values.
Experiment [4] can be described thus: VP16 transactivation inhibitors, counter-screen for SRC1 inhibitor project, cell-based, luminescence, high throughput (AID 588824; in the data active = inhibition above about 25%). Conditions: cell-based VP16 transactivation luciferase luminescence; at 3.6 µM; hits give high values.

Values without a mark were called inactive. The source made the active and inactive calls.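 The calls were made as follows, unless noted: active = mean inhibition over 43.08%, the solvent-only control mean plus 3 SD; inactive = the rest.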

Sequence of Nuclear receptor coactivator 1 (Homo sapiens) (Q15788 whole entry, looked up, the tested form may be a part): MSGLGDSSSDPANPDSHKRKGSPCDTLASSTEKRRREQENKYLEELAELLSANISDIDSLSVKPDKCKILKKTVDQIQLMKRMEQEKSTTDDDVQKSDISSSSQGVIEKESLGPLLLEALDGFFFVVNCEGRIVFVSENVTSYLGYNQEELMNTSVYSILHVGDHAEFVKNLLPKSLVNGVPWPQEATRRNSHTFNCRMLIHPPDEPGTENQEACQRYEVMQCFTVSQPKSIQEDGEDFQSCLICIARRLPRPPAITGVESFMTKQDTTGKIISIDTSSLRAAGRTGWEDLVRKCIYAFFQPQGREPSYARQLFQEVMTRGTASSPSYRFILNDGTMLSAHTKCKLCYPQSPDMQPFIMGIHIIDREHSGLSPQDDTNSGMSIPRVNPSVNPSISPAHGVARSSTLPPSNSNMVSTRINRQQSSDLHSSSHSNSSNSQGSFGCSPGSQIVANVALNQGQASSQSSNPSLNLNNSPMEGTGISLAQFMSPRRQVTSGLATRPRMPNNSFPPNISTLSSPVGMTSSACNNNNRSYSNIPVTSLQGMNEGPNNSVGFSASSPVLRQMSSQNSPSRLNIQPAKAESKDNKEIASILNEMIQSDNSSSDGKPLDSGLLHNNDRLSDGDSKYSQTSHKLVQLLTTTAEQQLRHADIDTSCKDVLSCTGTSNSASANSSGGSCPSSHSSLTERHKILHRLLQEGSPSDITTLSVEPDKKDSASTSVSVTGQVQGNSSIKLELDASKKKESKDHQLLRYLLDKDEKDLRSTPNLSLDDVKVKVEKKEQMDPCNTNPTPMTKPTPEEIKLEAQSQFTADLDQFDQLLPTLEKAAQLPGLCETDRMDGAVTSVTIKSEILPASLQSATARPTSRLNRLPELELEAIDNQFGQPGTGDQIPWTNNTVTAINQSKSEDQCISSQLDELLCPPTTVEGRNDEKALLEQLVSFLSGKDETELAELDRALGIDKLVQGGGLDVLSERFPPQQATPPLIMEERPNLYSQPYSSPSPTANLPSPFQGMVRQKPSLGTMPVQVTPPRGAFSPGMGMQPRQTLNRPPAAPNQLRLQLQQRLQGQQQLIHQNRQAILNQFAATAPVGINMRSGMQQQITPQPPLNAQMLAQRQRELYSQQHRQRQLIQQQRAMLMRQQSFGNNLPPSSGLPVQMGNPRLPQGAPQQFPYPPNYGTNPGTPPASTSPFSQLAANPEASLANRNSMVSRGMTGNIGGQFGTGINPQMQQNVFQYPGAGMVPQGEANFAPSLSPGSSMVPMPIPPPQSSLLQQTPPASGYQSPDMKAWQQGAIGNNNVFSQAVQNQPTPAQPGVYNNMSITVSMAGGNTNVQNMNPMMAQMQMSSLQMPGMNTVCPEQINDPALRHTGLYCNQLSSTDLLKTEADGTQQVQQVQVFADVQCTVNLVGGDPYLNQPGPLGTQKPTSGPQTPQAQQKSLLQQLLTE
Sequence of Nuclear receptor coactivator 3 (Homo sapiens) (Q9Y6Q9 whole entry, looked up, the tested form may be a part): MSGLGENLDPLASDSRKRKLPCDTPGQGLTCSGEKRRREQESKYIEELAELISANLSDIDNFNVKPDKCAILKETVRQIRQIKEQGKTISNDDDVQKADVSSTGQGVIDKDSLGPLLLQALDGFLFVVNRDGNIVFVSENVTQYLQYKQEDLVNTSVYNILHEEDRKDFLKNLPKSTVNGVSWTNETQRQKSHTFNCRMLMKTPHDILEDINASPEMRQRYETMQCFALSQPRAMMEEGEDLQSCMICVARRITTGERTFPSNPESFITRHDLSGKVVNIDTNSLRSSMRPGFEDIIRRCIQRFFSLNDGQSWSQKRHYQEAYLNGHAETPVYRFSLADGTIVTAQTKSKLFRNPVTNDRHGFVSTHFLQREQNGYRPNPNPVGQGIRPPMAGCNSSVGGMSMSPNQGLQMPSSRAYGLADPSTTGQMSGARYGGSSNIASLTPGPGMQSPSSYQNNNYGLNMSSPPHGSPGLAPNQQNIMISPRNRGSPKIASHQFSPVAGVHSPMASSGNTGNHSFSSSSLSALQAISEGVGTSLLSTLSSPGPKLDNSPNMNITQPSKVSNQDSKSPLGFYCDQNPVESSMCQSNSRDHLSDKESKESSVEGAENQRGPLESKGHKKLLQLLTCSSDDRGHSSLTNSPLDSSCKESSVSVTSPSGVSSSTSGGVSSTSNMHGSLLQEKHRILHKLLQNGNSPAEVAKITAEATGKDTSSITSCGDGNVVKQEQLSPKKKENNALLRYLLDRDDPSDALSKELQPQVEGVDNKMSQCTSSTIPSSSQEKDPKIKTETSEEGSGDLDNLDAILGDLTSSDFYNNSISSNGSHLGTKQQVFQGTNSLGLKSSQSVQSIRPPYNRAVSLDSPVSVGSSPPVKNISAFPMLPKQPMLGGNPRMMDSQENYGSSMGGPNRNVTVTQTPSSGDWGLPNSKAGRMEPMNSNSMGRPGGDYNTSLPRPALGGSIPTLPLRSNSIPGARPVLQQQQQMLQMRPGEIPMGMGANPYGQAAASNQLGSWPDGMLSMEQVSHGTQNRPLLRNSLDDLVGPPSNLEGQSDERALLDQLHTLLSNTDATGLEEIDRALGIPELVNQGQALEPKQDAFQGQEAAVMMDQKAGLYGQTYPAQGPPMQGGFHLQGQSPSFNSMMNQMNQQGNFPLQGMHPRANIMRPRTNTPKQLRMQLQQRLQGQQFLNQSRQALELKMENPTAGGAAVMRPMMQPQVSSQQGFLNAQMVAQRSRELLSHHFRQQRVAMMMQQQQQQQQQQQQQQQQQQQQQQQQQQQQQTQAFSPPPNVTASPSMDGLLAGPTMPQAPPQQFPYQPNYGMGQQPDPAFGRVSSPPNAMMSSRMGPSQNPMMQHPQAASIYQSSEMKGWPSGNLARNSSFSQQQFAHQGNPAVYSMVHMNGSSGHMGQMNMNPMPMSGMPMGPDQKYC

As to `O=C(c1ccncc1)N(Cc1cc2ccccc2[nH]c1=O)C1CCCCC1`, the inhibition in experiment [1] was 40.7%; in experiment [2], 23.2%; in experiment [3], 42.2%; in experiment [4], 23.1%.

For `COc1ccc(C)cc1N=Nc1ccc(O)c2ncccc12`, the inhibition in experiment [1] was 9.14%; in experiment [2], -10.3%; in experiment [3], -18.4%; in experiment [4], 0.73%.

Regarding `CN(C)/C=C/C(=O)c1ccc2noc(-c3ccccc3)c2c1`, the inhibition in experiment [1] is 55.5% (active); in experiment [2], 28.1%; in experiment [3], 41.3%; in experiment [4], 33.7% (active).

With `c1cnc2ccc(-n3ccnc3)cc2c1`, the inhibition in experiment [1] was 24.2%; in experiment [2], 23.8%; in experiment [3], 19.9%; in experiment [4], 22.4%.

`Clc1cncc(Cl)c1N/N=C/c1ccncc1`: the inhibition was 24.8% in experiment [1], 26.7% in experiment [2], 40.4% in experiment [3] and 27.4% (active) in experiment [4].

Take `CC(=O)Nc1ccc(SCC(=O)c2cc(C)n(-c3ccccc3)c2C)cc1`: the inhibition in experiment [1] was 30.3%; in experiment [2], 19.6%; in experiment [3], -4.5%; in experiment [4], -6.91%.

Regarding `CCc1nc(Cl)c(C#N)c2c1CCCC2`, the inhibition is 43.2% (active) in experiment [1], 34.1% (active) in experiment [2], 34.8% in experiment [3] and 28.9% (active) in experiment [4].

As for `CN(C(=O)COC(=O)/C=C/c1cccc([N+](=O)[O-])c1)C1CCS(=O)(=O)C1` (stereo unspecified), the inhibition in experiment [1] is 39.1%; in experiment [2] it was 32.4% (active); in experiment [3], 41.6%; in experiment [4], 29.5% (active).

As to `CCn1nc(C)c(CNC(=O)c2cc(COc3ccc(F)cc3Cl)on2)c1C`, the inhibition in experiment [1] is 12.7%; in experiment [2], 28.5%; in experiment [3], 8.35%; in experiment [4], 20%.

Consider `CC(=O)c1c(C)n(-c2ccccc2)c2ccc(O)cc12`, for which the inhibition is 50.6% (active) in experiment [1], 41.6% (active) in experiment [2], 44.7% in experiment [3] and 37.9% (active) in experiment [4].

For the molecule `C(=Cc1cnc2ccccc2n1)c1ccc2c(c1)OCO2`, the inhibition was 58.3% (active) in experiment [1], 25.1% in experiment [2], -41.3% in experiment [3] and 21.3% in experiment [4].

With `CC(C)CCNC(=O)C(c1ccncc1)N(Cc1cccs1)C(=O)Cn1nnc(-c2ccc(F)cc2)n1` (stereo unspecified), the inhibition in experiment [1] was 66.2% (active); in experiment [2], 54.1% (active); in experiment [3], 46.3%; in experiment [4] it was 52.2% (active).

Take `O=C(Nc1nc(-c2ccc(F)c(F)c2)cs1)c1ccc(OCC2CCCO2)cc1` (stereo unspecified): the inhibition was 7.06% in experiment [1], 36% (active) in experiment [2], 5.41% in experiment [3] and 39.4% (active) in experiment [4].

For the molecule `O=C(Nc1c2ccccc2nc2ccccc12)C(Cl)(Cl)Cl`, the inhibition is -27% in experiment [1], 10.5% in experiment [2], -35% in experiment [3] and 8.17% in experiment [4].

With `CCOc1cc(/C=C2\CN(C)C/C(=C\c3ccc(O)c(OCC)c3)C2=O)ccc1O`, the inhibition in experiment [1] was 56.2% (active); in experiment [2] it was 60.4% (active); in experiment [3] it was -18.5%; in experiment [4], 75.6% (active).

As to `CCCS(=O)(=O)Nc1ccc(Nc2c3ccccc3nc3ccccc23)c(OC)c1`, the inhibition was 64.2% (active) in experiment [1], 17.1% in experiment [2], 56.8% (active) in experiment [3] and 2.6% in experiment [4].

In the case of `COc1cc(C(=O)OCC(=O)Nc2sccc2C(N)=O)cc(OC)c1OC`, the inhibition in experiment [1] was 42.7%; in experiment [2] it was 10.3%; in experiment [3], -42.7%; in experiment [4] it was 5.18%.

Regarding `CCC(=O)Oc1c(C(=O)CC)cc2c(C)cc(=O)oc2c1C`, the inhibition was 15.1% in experiment [1], 17.6% in experiment [2], 25.6% in experiment [3] and 15.6% in experiment [4].

Regarding `CC(C)n1c(-c2cccnc2)nc2cnccc21`, the inhibition was 29.8% in experiment [1], 26.9% in experiment [2], 38.1% in experiment [3] and 18.9% in experiment [4].
